Experimental data taken from PubChem BioAssay (NCI).
This is part of a sample that, as a whole, favours compounds with a hit. Of some 79,000 tested, about 15% had one in any assay. Cut-off read from the data, not from the text of the source: active = growth inhibition above about 70%; inactive = the rest.

Experiments:
[1] = NCI Yeast Anticancer Drug Screen. Data for the rad50 strain (AID 155);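 note: 0% = growth of vehicle-only cultures of the same strain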; settings: S. cerevisiae rad50 strain growth inhibition; at 50.0 µM; active compounds read high
Method in brief: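 Inhibition values express reduced yeast growth in compound-treated cultures relative to vehicle-treated controls.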

[2] = NCI Yeast Anticancer Drug Screen. Data for the mec2-1 strain (AID 157); settings: S. cerevisiae mec2-1 strain, at 50.0 µM, active compounds read high
Method in brief: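 Strain: mec2-1 (DNA repair/cell cycle alteration). Compound exposure, then growth measured; inhibition expressed relative to vehicle.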

[3] = NCI Yeast Anticancer Drug Screen. Data for the sgs1 mgt1 strain (AID 161);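 note: 0% = growth of cultures given vehicle only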; settings: S. cerevisiae sgs1 mgt1 strain, at 50.0 µM, active compounds read high
Method in brief: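 Read-out: growth inhibition vs vehicle controls. Cells: mutant yeast strain deficient in DNA damage repair.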

[4] = NCI Yeast Anticancer Drug Screen. Data for the cln2 rad14 strain (AID 165);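 note: 0% = growth equal to vehicle treated cultures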; settings: S. cerevisiae cln2 rad14 strain, at 50.0 µM, active compounds read high
Method in brief: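 Compounds are applied to the cln2 rad14 yeast strain, and growth is then compared with that of vehicle-treated cultures to give inhibition.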

[5] = NCI Yeast Anticancer Drug Screen. Data for the bub3 strain (AID 167); settings: S. cerevisiae bub3 mutant strain, at 50.0 µM, active compounds read high
Method in brief: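 Steps: expose the mutant yeast strain to compound; grow alongside vehicle-treated cultures; measure growth; express inhibition against the vehicle cultures.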

[6] = NCI Yeast Anticancer Drug Screen. Data for the mlh1 rad18 strain (AID 175); settings: S. cerevisiae mlh1 rad18 strain growth inhibition; at 50.0 µM; active compounds read high
Method in brief: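 Read-out is yeast growth inhibition, calculated against vehicle-only controls. The compound was applied to a strain engineered with DNA damage repair alterations.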

Measured: growth inhibition

O=c1[nH]c2ccccc2c(=O)n1CCCN1CCN(c2cccc(Cl)c2)CC1
inactive: [1] 22% | [2] 12.4% | [3] 33.8% | [4] -23.4% | [5] 15.8% | [6] 14.8%

Cc1cccc2nnc(CCCc3nnc4cccc(C)n34)n12
inactive: [1] -0.85% | [2] 1.85% | [3] -22.1% | [4] -34.4% | [5] -8.8% | [6] -6.3%

Clc1cccc(Cl)c1/C=N/N1CCN(/N=C/c2c(Cl)cccc2Cl)CC1
inactive: [1] 18.9% | [2] 10.1% | [3] 17.9% | [4] 6.45% | [5] -4.1% | [6] 0.7%

Nc1nc(N)c2nonc2n1
inactive: [1] -3.7% | [2] -20.8% | [3] -10.8% | [4] -26.2% | [5] -2.85% | [6] 2%

O=C(O)Cc1ccc(I)cc1
inactive: [1] 58% | [2] -1.2% | [3] 26.9% | [4] -54% | [5] 34.2% | [6] 25.3%

Cc1ccc(C2(c3ccc(C)cc3)OCC(C)(CBr)CO2)cc1
inactive: [1] -30% | [2] -1.4% | [3] -20.4% | [4] -8.5% | [5] 1.6% | [6] -14.5%

O=C(/C=C/c1ccc(O)cc1)c1ccc2c(c1)OCO2
inactive: [1] 8.05% | [2] 23.3% | [3] 25.8% | [4] -1.55% | [5] 43% | [6] 43.8%

O=[N+]([O-])c1cc2c(c([N+](=O)[O-])c1)Nc1cc(Cl)ccc1O2
inactive: [1] 1.6% | [2] 19.8% | [3] 17.6% | [4] 11.8% | [5] 4.4% | [6] 26.9%

CC(=O)OCC(=O)[C@@]1(O)CC[C@H]2[C@@H]3C[C@@H](C)[C@@]4(O)CC5(CC[C@]4(C)[C@H]3[C@@H](O)C[C@@]21C)OCC(C)(C)CO5
inactive: [1] 0.35% | [2] 16.2% | [3] 27.1% | [4] 28.6% | [5] -6.2% | [6] -11.2%

O=C1NC(=O)C2(N1)c1ccccc1-c1ccc(Br)cc12 (centres undefined)
inactive: [1] -2.85% | [2] -8.9% | [3] -0.2% | [4] -20.4% | [5] 0.15% | [6] -2.7%

CC1(C)N=C(N)N=C(N)N1c1ccc(C(=O)c2ccccc2)cc1
inactive: [1] 2.65% | [2] -3.5% | [3] -3.3% | [4] -3.1% | [5] 13.5% | [6] 15.5%

CCOC(=O)C1=C(C(=O)c2ccccc2)C(c2ccc([N+](=O)[O-])cc2)C(C(=O)c2ccccc2)=C(C(=O)OCC)N1
inactive: [1] -6.5% | [2] 1.6% | [3] -4% | [4] 14.2% | [5] -10.9% | [6] 7.5%

N#Cc1c[nH]c2cccc([N+](=O)[O-])c12 (tested in a mixture with another compound)
inactive: [1] 7.95% | [2] -10.9% | [3] 7.8% | [4] 17.9% | [5] 13.4% | [6] -2.8%

COc1ccccc1NC(=O)CC(=O)N1N=C(N(c2ccccc2)c2ccccc2)CC1c1ccccc1 (centres undefined)
inactive: [1] 6.75% | [2] -1.1% | [3] -7.15% | [4] 9.8% | [5] 9.6% | [6] 23.1%

O=c1c2ccccc2oc2cc([N+](=O)[O-])cc([N+](=O)[O-])c12
inactive: [1] -15.9% | [2] -16.2% | [3] -14.4% | [4] 38.4% | [5] 0.9% | [6] -60.6%

COc1ccc(/C=C2\CCN=C2c2ccccc2)cc1OC
inactive: [1] -1.65% | [2] -1.85% | [3] 2.85% | [4] -23.3% | [5] 4.4% | [6] 2.65%

CC1CC(C)(C)OC(C2CC=CCC2)O1 (centres undefined)
inactive: [1] -12.7% | [2] -19.6% | [3] -13.8% | [4] -1.95% | [5] 2.35% | [6] 2.7%

O=C(O)/C1=C/CCC(C(=O)O)CCC1 (centres undefined)
inactive: [1] -4.15% | [2] -1.95% | [3] -7.35% | [4] -44.6% | [5] -12.5% | [6] 22.9%

CCCC(=O)OC1C(CO)OC(n2cc(F)c(=O)[nH]c2=O)C1F (centres undefined)
inactive: [1] -7.85% | [2] 6.4% | [3] -8.6% | [4] -15.7% | [5] 3.75% | [6] -17.8%

COc1ccc(C2Oc3cc(OC)c(OC)cc3C2CCl)cc1OC (centres undefined)
inactive: [1] -20.1% | [2] 1.85% | [3] -46.8% | [4] -0.4% | [5] -26.9% | [6] -35.2%

CC(=O)Nc1ccc(Cc2ccc(Cl)cc2)cc1
inactive: [1] 5.6% | [2] 0.7% | [3] 5.7% | [4] 10.8% | [5] -9.8% | [6] -2.6%

COc1nc(NC2OCC(O)C(O)C2O)c(C(C)=O)c(=O)n1C (centres undefined)
inactive: [1] 3.5% | [2] -2.65% | [3] 7.05% | [4] -0.25% | [5] -19.4% | [6] -0.7%

Cc1cc(C)cc(N)c1
inactive: [1] 1.7% | [2] -29.9% | [3] -5.1% | [4] -8.85% | [5] -5.25% | [6] -10%

CC(C)(C)c1ccc(OCCCl)c(Cl)c1
inactive: [1] 2.35% | [2] -2.45% | [3] 33.7% | [4] -41.9% | [5] 0.75% | [6] 6.3%

COC1(OC)C2(Cl)C3=CCCC=C3C1(Cl)C(Cl)=C2Cl
inactive: [1] 27.5% | [2] 9.45% | [3] 11.7% | [4] 29.8% | [5] 15.6% | [6] -6.65%

O=C(NO)c1ccc(O)c(O)c1
inactive: [1] 2.1% | [2] 14.4% | [3] 5.55% | [4] -8.25% | [5] -8.45% | [6] -39%

CC1(C)OC(C(F)(F)F)(C(F)(F)F)c2cc(C(C)(C)C)ccc2S1
inactive: [1] -26.9% | [2] -29.8% | [3] -12.7% | [4] -35.4% | [5] -1% | [6] -9.95%

Cc1ccc(C(=O)OC[C@H]2CC[C@@H](n3cc(N(C)C4CCCCC4)c(=O)[nH]c3=O)O2)cc1
inactive: [1] 2.4% | [2] -32.2% | [3] 8.7% | [4] 14.5% | [5] -2.15% | [6] 31.8%

CC(N(N=O)c1cccc(Cl)c1)S(=O)(=O)O (centres undefined)
inactive: [1] 7.25% | [2] 4.8% | [3] -6.45% | [4] 22.6% | [5] 5.55% | [6] -0.4%

Cc1ccc(CC2CC(=O)c3ccccc3C2=O)cc1 (centres undefined)
inactive: [1] -7.6% | [2] 2.95% | [3] -4.55% | [4] -13.9% | [5] 3.65% | [6] -16.4%

CCOC(=O)[C@H]1C(CC)=NOC1C (some centres undefined)
inactive: [1] 9.95% | [2] 13.2% | [3] 2.9% | [4] -27.5% | [5] 4.25% | [6] 2.4%

CC(=O)Nc1ccc(/C=N/Nc2nc3ccccc3s2)cc1
inactive: [1] -10.3% | [2] -11% | [3] -5% | [4] -50.4% | [5] 1.9% | [6] 31.1%

Oc1ccc(O)c(-n2cccn2)c1-n1cccn1
inactive: [1] -0.85% | [2] -4.55% | [3] -1.6% | [4] 6.3% | [5] 0% | [6] -2.75%

CCOc1ccc2nc(/C=C/c3ccccc3)ccc2c1
inactive: [1] 13.9% | [2] -3.65% | [3] 13.8% | [4] -3.75% | [5] 9.85% | [6] 14.8%

CCC1SCC(C)(C)NC1=O (centres undefined)
inactive: [1] 4.9% | [2] 13.4% | [3] -3.85% | [4] -39.2% | [5] 28.8% | [6] 1.4%

C=CCOC(=O)C(C)OC(=O)OCC (centres undefined)
inactive: [1] 9.2% | [2] 10.7% | [3] 6.85% | [4] 8.1% | [5] -2.1% | [6] 7.15%

CC1(O)C(=O)N(Cc2ccccc2)c2ccccc21 (centres undefined)
inactive: [1] 25.6% | [2] -5% | [3] -5.2% | [4] -8.5% | [5] -10.4% | [6] 4.05%

O=[N+]([O-])c1cc(C(F)(F)F)ccc1Cl
inactive: [1] -11.2% | [2] 10.3% | [3] -5.85% | [4] 31.3% | [5] -12.9% | [6] -27.8%

COc1cc2c(cc1OC)C(=O)/C(=C/c1ccc(N(C)C)cc1)CC2
inactive: [1] -39.5% | [2] -58% | [3] -28.9% | [4] -63.7% | [5] -7.2% | [6] -39.8%
